Sfp PPTase inh: inhibitors of Bacillus subtilis Sfp phosphopantetheinyl transferase; AID 1490; hit rate 3.5% among 310,000; Potency, µM, for inactives: largest response in the series, negative = inhibition, actives largely listed as inhibitors; Biochemical Sfp PPTase activity, qHTS;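 note: the enzyme is Sfp with the accession as filed and its product quenches rhodamine fluorescence; potency is the fitted concentration of half-maximal effect; 0% = enzyme reaction without inhibitor and -100% = no enzyme wells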
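With Hepes-Na pH 7.6 buffer containing 10 mM MgCl2, Sfp (15 nM) modified BHQ-2-YbbR (12.5 uM) using rhodamine-CoA (5 uM). Two reads 30 minutes apart at 525/598 nm yielded each well's rate.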
Tau FP inhib: tau fibrillization inhibition (FP); P10636; K18 P301L tau heparin fibrillization, Alexa594 FP, 6 h; Potency, µM (series often up to 57.7 µM), for inactives: top-dose activity, negative = inhibition, most hits filed as inhibitors; hit rate 0.39% among 280,000; AID 1468; note: potency is the fitted concentration of half-maximal effect; % is set by controls: 0 for no effect and ±100 for the full control effect; nearly all actives have a fitted effect of over 55% in size
Target sequence (P10636 561-689 P618L limits assumed): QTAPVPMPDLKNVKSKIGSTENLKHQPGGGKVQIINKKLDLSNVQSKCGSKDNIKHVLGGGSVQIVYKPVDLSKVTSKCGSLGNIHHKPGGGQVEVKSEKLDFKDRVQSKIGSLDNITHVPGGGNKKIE
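Quantitative HTS format: compounds meet 15 uM recombinant K18 P301L tau and Alexa 594-tau tracer in 100 mM sodium acetate pH 7; 20 uM heparin triggers fibrillization at 37 C over 6 hr; FP gives the signal.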
Tau fluor cs: counter-screen for tau fibril formation inhibitors; tau K18 P301L Alexa594 fluorescence, heparin fibrillization; Potency, µM (highest dose often 57.7 µM), for the others: top-dose activity change, negative = decrease; hit rate 0.93% among 280,000; AID 1463; note: potency is the fitted concentration of half-maximal effect; % is set by controls: 0 for no effect and ±100 for the full control effect; nearly all actives have a fitted effect of over 55% in size
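Human tau K18 P301L (15 uM unlabeled, 0.24 uM Alexa 594-labeled) in 100 mM sodium acetate pH 7 with 20 uM heparin, 6 hr at 37 C. ThT 30 uM added, 1 hr ambient; Alexa 594 FP and total fluorescence read at 555/632 nm.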
VDR inhibitor: blocks the human vitamin D receptor; VDR-SRC2-3 peptide fluorescence polarization, 2 h; AID 504847; hit rate 0.93% among 400,000; Potency, µM, for inactives: max response, negative = inhibition, actives largely listed as inhibitors; P11473; note: potency is the fitted concentration of half-maximal effect; % is set by controls: 0 for no effect and ±100 for the full control effect
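FP read-out; VDR + SRC2-3 coactivator peptide; 23 nl compound by pintool; 2 h RT incubation; reagents held at 4 deg C, protected from light.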
Tau ThT inhib: tau fibrillization inhibition (ThT binding); P10636; recombinant tau K18 P301L (four-repeat tau fragment), heparin-induced fibrillization, ThT fluorescence; Potency, µM (highest dose often 57.4 µM), for inactives: top-dose activity, negative = inhibition, actives largely listed as inhibitors; hit rate 2.1% among 270,000; note: potency is the fitted concentration of half-maximal effect; % is set by controls: 0 for no effect and ±100 for the full control effect; nearly all actives have a fitted effect of over 55% in size
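Heparin-induced (20 uM) aggregation of recombinant human K18 P301L tau, 15 uM unlabeled with 0.24 uM labeled, pH 7 acetate buffer, 6 hr at 37 C with compound. Fibrils quantified by 30 uM ThT fluorescence after 1 hr ambient incubation.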
PLK1 PBD block: PLK1 (human) polo-box domain binding inhibition; Potency, µM, without a hit: max response, negative = inhibition, most hits filed as inhibitors; Plk1 PBD binding of FITC phosphopeptide, fluorescence polarization; hit rate 2.8% among 360,000; AID 720504; note: potency is the fitted concentration of half-maximal effect; series mostly up to about 57 µM; % is set by controls: 0 for no effect and ±100 for the full control effect; nearly all actives have a fitted effect of over 65% in size
Target sequence (P53350 whole entry, looked up, the tested form may be a part): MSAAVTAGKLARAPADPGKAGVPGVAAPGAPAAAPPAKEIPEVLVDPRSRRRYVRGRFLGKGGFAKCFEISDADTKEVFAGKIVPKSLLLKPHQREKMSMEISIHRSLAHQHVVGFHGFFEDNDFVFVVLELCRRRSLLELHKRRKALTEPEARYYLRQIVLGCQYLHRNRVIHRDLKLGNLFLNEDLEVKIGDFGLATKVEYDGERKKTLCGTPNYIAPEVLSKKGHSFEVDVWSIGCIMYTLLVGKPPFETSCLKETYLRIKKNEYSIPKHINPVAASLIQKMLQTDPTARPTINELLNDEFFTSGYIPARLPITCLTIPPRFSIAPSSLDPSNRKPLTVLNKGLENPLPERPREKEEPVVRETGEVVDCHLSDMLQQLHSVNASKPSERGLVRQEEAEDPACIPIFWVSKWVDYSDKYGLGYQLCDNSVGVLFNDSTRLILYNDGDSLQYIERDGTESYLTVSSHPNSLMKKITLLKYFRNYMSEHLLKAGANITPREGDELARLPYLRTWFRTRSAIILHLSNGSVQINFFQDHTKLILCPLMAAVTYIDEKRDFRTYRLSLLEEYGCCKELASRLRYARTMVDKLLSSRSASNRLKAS
Sfp PPTase conf: confirmation of Bacillus subtilis Sfp PPTase inhibitors; shares compounds with Sfp PPTase inh; Sfp PPTase enzymatic assay, qHTS titration; Potency, µM (highest dose often 114 µM), inactives show top-dose activity change, negative = inhibition, most hits filed as inhibitors; hit rate 79% among 380;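 note: potency is the fitted concentration of half-maximal effect; plate controls were uninhibited Sfp reaction for no effect and no enzyme control for full effect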
Sfp PPTase gel: Inhibits Bacillus subtilis Sfp phosphopantetheinyl transferase; shares compounds with Sfp PPTase inh; AID 2707; hit rate 20% among 210; Potency, µM, usual class: inhibitors; purified Sfp, gel-based phosphopantetheinylation read-out;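 active = potency below 100 µM; inconclusive = dose-dependent response but potency above 100 µM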;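 note: band intensities scaled against SCH202676 control wells before curve fitting; potency is an IC50 for inhibitors of Sfp transfer activity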
VDR inh confirm: inhibits human vitamin D receptor, primary hit validation; hit rate 89% among 840; Potency, µM, actives largely listed as inhibitors; VDR-coactivator inhibition assay, qHTS confirmation; shares compounds with VDR inhibitor; AID 602199; note: potency is the fitted concentration of half-maximal effect
VDR FP fluor: VDR (human) coactivator binding inhibition, fluorescein polarization. Potency, µM (top dose mostly 57.1 µM), without a hit: top-dose activity change, negative = inhibition, usual class: inhibitors. hit rate 48% among 840. shares compounds with VDR inhibitor. VDR-coactivator binding, fluorescein fluorescence polarization; note: potency is the fitted concentration of half-maximal effect
VDR bla reporter: VDR (human) inhibition, cell-based beta-lactamase validation | AID 602202 | Potency, µM (highest dose often 46.1 µM), for the others: at the highest dose activity change, negative = inhibition, usual class: inhibitors | hit rate 23% among 840 | VDR beta-lactamase reporter cells, FRET ratio; cells co-treated with VDR agonist LG190178 | shares compounds with VDR inhibitor; note: potency is the fitted concentration of half-maximal effect; % is set by controls: 0 for no effect and ±100 for the full control effect
VDR cytotox: cell toxicity, VDR inhibitor hit counter-screen. hit rate 18% among 840. Potency, µM (highest dose often 48.3 µM), without a hit: top-dose activity change, negative = cytotoxicity, most hits filed as cytotoxic. cytotoxicity counter-screen, cell viability, qHTS. shares compounds with VDR inhibitor;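 note: potency is the fitted concentration of half-maximal effect; plate controls were DMSO for no effect and high-concentration cycloheximide for full effect; nearly all actives have a fitted effect of over 75% in size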
TbPYK confirm: confirmation of Trypanosoma brucei pyruvate kinase inhibitors; AID 720569; shares compounds with PLK1 PBD block; recombinant TbPYK, Kinase-Glo ATP luminescence; hit rate 67% among 890; Potency, µM (highest dose often 76.9 µM), without a hit: top-dose activity change, negative = inhibition, actives largely listed as inhibitors; note: potency is the fitted concentration of half-maximal effect; % is set by controls: 0 for no effect and ±100 for the full control effect; nearly all actives have a fitted effect of over 70% in size
TbPYK orthogonal: orthogonal confirmation of Trypanosoma brucei pyruvate kinase inhibitors | shares compounds with PLK1 PBD block | recombinant TbPYK, ADP-Glo luminescence, 60 min | Potency, µM (series often up to 76.9 µM), inactives show top-dose activity change, negative = inhibition, actives largely listed as inhibitors | hit rate 62% among 890 | AID 720584; note: potency is the fitted concentration of half-maximal effect; % is set by controls: 0 for no effect and ±100 for the full control effect; nearly all actives have a fitted effect of over 75% in size
Starred values were filed as active, the others as inactive; [ ] = dose if it differs, or a comment. In the library only some 6% were active in any assay of this set; here they are far more common. Unless noted, calls come from the whole dose curve; as a rule, active = well fitted curve in the direction sought with a large enough effect; inconclusive = small, poorly fitted or top-dose-only effect, or another doubt; inactive = no such curve, though single readings can be large; an effect the other way counts as inactive or inconclusive.

For CC1(C)CC(=O)C2=C(C1)OC1=C(C(=O)CC(C)(C)C1)C2c1ccc(O)cc1O the results were Sfp PPTase inh 7.9µM*, Tau FP inhib 11%, Tau fluor cs 2%, VDR inhibitor 8.9µM*, Tau ThT inhib inconclusive, PLK1 PBD block 3.5µM*, VDR inh confirm 6.7*, VDR FP fluor inconclusive, VDR bla reporter 16µM*, VDR cytotox inconclusive, TbPYK confirm 28µM* and TbPYK orthogonal inconclusive.
Cc1ccc(-c2cc(C(=O)O)c3cc(Br)ccc3n2)o1 was read as Sfp PPTase inh 3.2µM*, Tau FP inhib inconclusive, Tau fluor cs -16%, VDR inhibitor 32µM*, Tau ThT inhib 20µM*, PLK1 PBD block 12µM*, Sfp PPTase conf 3.7µM*, Sfp PPTase gel inactive, VDR inh confirm 27*, VDR FP fluor inconclusive, VDR bla reporter 33%, VDR cytotox 13%, TbPYK confirm 11µM* and TbPYK orthogonal 14µM*.
CCOC(=O)c1cc(S(=O)(=O)N2CCN(c3ccccc3F)CC2)[nH]n1 was read as Tau FP inhib -7%, Tau fluor cs -4%, VDR inhibitor 1% and Tau ThT inhib 1%.
O=C(Nc1nc2ccc(S(=O)(=O)N3CCCC3)cc2s1)c1ccccn1 was read as Sfp PPTase inh -67%, Tau FP inhib -3%, Tau fluor cs -23%, VDR inhibitor -21%, Tau ThT inhib -6%, PLK1 PBD block -16%, TbPYK confirm inconclusive and TbPYK orthogonal inconclusive.
`Cc1onc(-c2ccccc2Cl)c1C(=O)Oc1cc(N)n(S(=O)(=O)c2ccc(F)cc2)n1` gave Sfp PPTase inh 22%, Tau FP inhib 15%, Tau fluor cs inconclusive, VDR inhibitor 7%, Tau ThT inhib inconclusive and PLK1 PBD block 1%.
`Oc1c(CN2CCOCC2)cc(CN2CCOCC2)c(O)c1CN1CCOCC1` gave VDR inhibitor 10µM*, PLK1 PBD block 1.7µM*, TbPYK confirm 1.4µM* and TbPYK orthogonal inconclusive.
`O=C1OC(c2ccc(F)cc2)=C/C1=C\c1ccc(O)cc1` gave Sfp PPTase inh -17%, VDR inhibitor -10% and PLK1 PBD block -29%.
O=C(CSc1nc2ccc(S(=O)(=O)N3CCOCC3)cc2[nH]1)N1CCOCC1 was read as Sfp PPTase inh 6.3µM*, Tau FP inhib inconclusive, Tau fluor cs -26%, VDR inhibitor 22µM*, Tau ThT inhib 28µM*, PLK1 PBD block 2.2µM*, Sfp PPTase conf 3.7µM*, VDR inh confirm 3.8*, VDR FP fluor inconclusive, VDR bla reporter 9% and VDR cytotox 14%.
`CCOC(=O)[C@]12CCC=C1N(CCC1=CCCCC1)C(=O)[C@H](CC(=O)N1CCN(C(=O)c3ccco3)CC1)C2` gave PLK1 PBD block -17%.
For Cc1sc2c(c1C)C(=O)NC(c1ccccc1F)N2 (stereo not given) the results were Sfp PPTase inh 7.9µM*, Tau FP inhib -6%, Tau fluor cs -13%, VDR inhibitor 32µM*, Tau ThT inhib -7%, PLK1 PBD block 2.1µM*, Sfp PPTase conf 7.4µM*, Sfp PPTase gel inactive, VDR inh confirm 6.7*, VDR FP fluor inconclusive, VDR bla reporter 9% and VDR cytotox 2%.
`CCSc1nc2c(c(=O)[nH]1)C(c1ccc(C)cc1)C1=C(CCCC1=O)N2` (stereo not given) gave Sfp PPTase inh 21%, Tau FP inhib -4%, Tau fluor cs -6%, VDR inhibitor 13%, Tau ThT inhib 0% and PLK1 PBD block -17%.
`O=C(OCc1ccccc1)N1Cc2ccnnc2CC1c1ccccc1Br` (stereo not given) gave PLK1 PBD block -20%.
For Cc1ccc(S(=O)(=O)N2CCN(c3nc(-c4cnccn4)nc4ccccc34)CC2)cc1 the results were VDR inhibitor -8%.
Screening CCCCCNC(=O)c1ccc2c(c1)nc(C)n2-c1cccc(C)c1 returned Tau FP inhib 14%, Tau fluor cs 4%, VDR inhibitor -7% and Tau ThT inhib -5%.
For O=[N+]([O-])c1ccccc1-c1ccc(C(=S)N2CCCC2)o1 the results were Sfp PPTase inh 7.9µM*, Tau FP inhib inconclusive, Tau fluor cs inconclusive, VDR inhibitor 40µM*, Tau ThT inhib 16µM*, PLK1 PBD block 2.7µM*, VDR inh confirm 21*, VDR FP fluor inconclusive, VDR bla reporter 5%, VDR cytotox 2%, TbPYK confirm 18µM* and TbPYK orthogonal 32µM*.
O=[N+]([O-])c1cc(S(=O)(=O)C(F)(F)F)ccc1Sc1nc2ccccc2s1 was read as Sfp PPTase inh -9%, Tau FP inhib -13%, Tau fluor cs 13µM*[quencher], VDR inhibitor 35µM*, Tau ThT inhib 16µM*, PLK1 PBD block 13µM*, VDR inh confirm 9.5*, VDR FP fluor 3.5µM*, VDR bla reporter inconclusive and VDR cytotox inconclusive.
Screening COC(=O)C1=C(O)/C(=C\c2ccc(CNC(=O)C(=O)Nc3ccc(C)c(C)c3)o2)N=C1C returned Sfp PPTase inh inconclusive, Tau FP inhib 0%, Tau fluor cs inconclusive, VDR inhibitor -4%, Tau ThT inhib inconclusive and PLK1 PBD block -18%.

Screening data (PubChem BioAssay)
